For experiment [1], the target named is Bromodomain-containing protein 4 (Homo sapiens) (UniProt O60885). The note with it: Compound concentration 20.0 uM, Protein concentration 2.0 uM, Result type QC Liability.
In experiment [2] the target is T1, Transcription intermediary factor 1-alpha (Homo sapiens) (UniProt O15164).
T1 sequence (whole entry): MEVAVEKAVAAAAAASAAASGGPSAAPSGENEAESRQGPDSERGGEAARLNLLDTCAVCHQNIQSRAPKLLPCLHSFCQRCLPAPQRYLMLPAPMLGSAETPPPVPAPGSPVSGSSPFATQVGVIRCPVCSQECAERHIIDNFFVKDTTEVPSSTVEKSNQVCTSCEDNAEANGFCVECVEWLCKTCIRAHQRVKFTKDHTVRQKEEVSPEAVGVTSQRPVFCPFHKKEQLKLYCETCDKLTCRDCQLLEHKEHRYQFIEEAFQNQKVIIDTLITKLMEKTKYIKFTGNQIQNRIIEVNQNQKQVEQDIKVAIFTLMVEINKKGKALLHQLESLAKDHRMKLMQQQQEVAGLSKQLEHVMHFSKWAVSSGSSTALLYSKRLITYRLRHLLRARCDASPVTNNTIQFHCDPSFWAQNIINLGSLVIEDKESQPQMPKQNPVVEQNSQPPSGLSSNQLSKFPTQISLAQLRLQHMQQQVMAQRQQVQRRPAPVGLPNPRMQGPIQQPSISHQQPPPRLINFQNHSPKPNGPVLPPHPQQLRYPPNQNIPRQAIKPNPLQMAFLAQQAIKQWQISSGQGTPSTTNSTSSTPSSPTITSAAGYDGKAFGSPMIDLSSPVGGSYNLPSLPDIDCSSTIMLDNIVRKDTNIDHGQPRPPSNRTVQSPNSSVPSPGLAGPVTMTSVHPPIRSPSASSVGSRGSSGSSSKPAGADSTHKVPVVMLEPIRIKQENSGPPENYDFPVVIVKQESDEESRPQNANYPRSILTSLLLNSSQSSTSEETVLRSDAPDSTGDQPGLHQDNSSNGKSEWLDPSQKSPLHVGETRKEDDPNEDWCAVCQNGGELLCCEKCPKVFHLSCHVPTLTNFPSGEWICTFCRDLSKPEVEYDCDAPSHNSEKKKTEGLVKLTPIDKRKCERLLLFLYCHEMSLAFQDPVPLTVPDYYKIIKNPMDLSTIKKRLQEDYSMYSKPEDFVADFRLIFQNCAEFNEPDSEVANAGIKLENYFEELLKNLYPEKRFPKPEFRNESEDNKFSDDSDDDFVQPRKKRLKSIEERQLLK
As to conditions: Compound concentration 20.0 uM, Protein concentration 2.0 uM, Result type QC Liability.

Numbered stars: 1 amine (or outer) side, 2 acyl side, 3 side chain; on linkers, the order of the positions; unused ones are H or OH. Bridge positions count the residues as written; N and C are the ends. Square brackets hold non-standard residues; d marks the D form. Peptide text beside a SMILES is read from it. I, II: the chains in the order shown. Hexamethylenediamine = C(CCCN[*:2])CCN[*:1]; Dip = N[C@H](C(=O)O)C(c1ccccc1)c1ccccc1; Chg = N[C@H](C(=O)O)C1CCCCC1; NMeA = CN[C@@H](C)C(=O)O

Experimental findings from ChEMBL document CHEMBL5308504, “Tm Shift (DSF) assay results for EUbOPEN Chemogenomics Library” (2023) are described below.

As a reminder, the ΔTm is the shift of the melting midpoint relative to a reference. On to `CC1CN(CC(=O)N2CC(C)(C)c3nc(CO)c(Cc4ccc(F)cc4)cc32)C(CN2CCOCC2C)CN1` (stereo unspecified), for which the thermal shift (ΔTm) is -2.32 °C in experiment [1] and -3.23 °C in experiment [2].

Regarding `COc1ccc2c(O[C@@H]3C[C@H]4C(=O)N[C@]5(C(=O)NS(=O)(=O)C6(C)CC6)CC5/C=C\CCCCC[C@H](NC(=O)c5ccn(C)n5)C(=O)N4C3)cc(OC(C)C)nc2c1C` (stereo partly specified), the results for the ΔTm in experiment [1] and in experiment [2] were 1.29 °C and 0.91 °C, respectively.

As for `O=C(CNCc1cc2ccccc2[nH]1)N[C@H]1CC[C@@H](c2nc3ccccc3[nH]2)CC1`, the thermal shift (ΔTm) in experiment [1] is -0.08 °C; in experiment [2], -0.53 °C.

Take `Cc1ccc(NS(=O)(=O)c2ccc3c(c2)C2C=CCC2C(c2ccc(C(=O)O)cc2)N3)cc1C` (stereo unspecified): the figures for the thermal shift (ΔTm) in experiment [1] and in experiment [2] were -2.09 °C and -2.63 °C, respectively.

Regarding `C[C@@H]1CCNC(=O)c2cc3ccc(C(=O)Nc4nc5ccccc5n4CCCN(C)C)cc3n21`, the ΔTm in experiment [1] was -0.87 °C; in experiment [2] it was -0.45 °C.

On to `COCCNC1CCC(Nc2cc(-c3csc(NCC4(C#N)CCOCC4)n3)c(Cl)cn2)CC1` (stereo unspecified), for which the thermal shift (ΔTm) was -0.18 °C in experiment [1] and -2.77 °C in experiment [2].

As for `CCOC(=O)c1cc2cc(-c3cc(C(=O)NCc4ccc(C(=O)O)cc4)nn3C)ccc2[nH]1`, the thermal shift (ΔTm) in experiment [1] was -0.14 °C; in experiment [2], 0.44 °C.

For `C[C@H](CCC(=O)O)[C@H]1CC[C@H]2[C@@H]3[C@H](O)C[C@@H]4C[C@H](O)CC[C@]4(C)[C@H]3C[C@H](O)[C@]12C`, the results for the thermal shift (ΔTm) in experiment [1] and in experiment [2] were -2.7 °C and -2.48 °C, respectively.

With `CC(C)(O)[C@H]1CC[C@H](Nc2ccc3ncc(-c4cccc(C(F)(F)F)c4)n3n2)CC1`, the ΔTm in experiment [1] was -0.97 °C; in experiment [2], -1.82 °C.

As for `Cc1ccc(C(=O)Nc2cc(N3CCN(C)CC3)cc(C(F)(F)F)c2)cc1-n1cc(-c2cnn(C)c2C)nn1`, the shift in melting temperature (ΔTm) in experiment [1] was -2.13 °C; in experiment [2], -1.79 °C.

As to `CN(C)CCCNc1ccnc(Nc2cccc(Cl)c2)n1`, the values for the ΔTm in experiment [1] and in experiment [2] were -2.63 °C and -4.21 °C, respectively.

In the case of `c1ccc(C(OC2CCN(CCCc3nnn[nH]3)CC2)c2ccccc2)cc1`, the values for the ΔTm in experiment [1] and in experiment [2] were -1 °C and -0.6 °C, respectively.

Regarding `O=C(O)CCCCCC[C@@H]1C(=O)NC(=O)N1CCC(O)C1CCCCC1` (stereo partly specified), the ΔTm in experiment [1] is -1.84 °C; in experiment [2] it was -0.56 °C.

For the compound `COc1cc(C)c(S(=O)(=O)N(C)CCOCC(=O)N(C)[C@H]2CCC[C@@H](N3CCN(C)CC3)C2)c(C)c1`, the ΔTm was -1.54 °C in experiment [1] and 0.17 °C in experiment [2].

For `Nc1ncnc2c1ccn2[C@@H]1O[C@H]([C@@H](O)c2ccccc2)[C@@H](O)[C@H]1O`, the ΔTm in experiment [1] is -2.22 °C; in experiment [2], -3.4 °C.

With `CCO[C@H](COc1ccc(C(F)(F)F)cc1)CSc1ccc(OCC(=O)O)c(C)c1`, the values for the ΔTm in experiment [1] and in experiment [2] were -2.72 °C and -3.26 °C, respectively.

With `CCC(C)(C)CC[C@H](NC(=O)N1CCOCC1)C(=O)NC1(C#N)CCN(C)CC1`, the shift in melting temperature (ΔTm) in experiment [1] was -0.41 °C; in experiment [2], 0.53 °C.

As to `CN[C@@H](C)C(=O)N[C@H](C(=O)N1CCC[C@H]1C(=O)Nc1sc(-c2ncco2)nc1-c1ccccc1)C1CCCCC1`, the figures for the thermal shift (ΔTm) in experiment [1] and in experiment [2] were -2.68 °C and -2.9 °C, respectively.

In the case of `COc1cc2nc(C)nc(N[C@H](C)c3cc(N)cc(C(F)(F)F)c3)c2cc1O[C@H]1CCOC1`, the figures for the ΔTm in experiment [1] and in experiment [2] were 0 °C and 0.8 °C, respectively.

Turning to `CC(C)(C)c1cc(NC(=O)c2csc(Nc3ccccn3)n2)no1`, the ΔTm was 1.16 °C in experiment [1] and 1.12 °C in experiment [2].

With `CC(C)C(=O)N[C@@H]1CCN(C(=O)Nc2nc3c(s2)-c2nc(-c4ccccc4Cl)ncc2CC3)C1`, the values for the thermal shift (ΔTm) in experiment [1] and in experiment [2] were -0.28 °C and -3.41 °C, respectively.

Turning to `CC(C)[C@H](CO)Nc1nc(Nc2ccc(C(=O)O)c(Cl)c2)c2ncn(C(C)C)c2n1`, the shift in melting temperature (ΔTm) in experiment [1] was 0.61 °C; in experiment [2], -2.66 °C.

Regarding `O=C(O)c1cccc(C2=C(c3cc(Cl)ccc3OCc3ccc(F)cc3F)CCC2)n1`, the ΔTm in experiment [1] is -0.65 °C; in experiment [2], -2.91 °C.

In the case of `Cc1cc(=O)n(C)c2cc(N3C(=O)CC[C@H](NS(=O)(=O)CC(C)C)[C@H]3c3ccc(Cl)cc3)ccc12`, the thermal shift (ΔTm) in experiment [1] was -3.01 °C; in experiment [2] it was -3.49 °C.

In the case of `NC(=O)c1sc2nc(N3CCC(NC[C@H](O)c4ccccn4)CC3)cc(C(F)(F)F)c2c1N`, the results for the thermal shift (ΔTm) in experiment [1] and in experiment [2] were -3.3 °C and -3.39 °C, respectively.

Consider `N#Cc1c(SCc2csc(-c3ccc(Cl)cc3)n2)nc(N2CCCC2)c(C#N)c1-c1ccc(OCCO)cc1`, for which the ΔTm is -0.25 °C in experiment [1] and 0.42 °C in experiment [2].

Turning to `CN[C@@H](C)C(=O)N[C@H](C(=O)N1CCC[C@H]1C(=O)N[C@H](C(=O)NCCCCCCNC(=O)[C@@H](NC(=O)[C@@H]1CCCN1C(=O)[C@@H](NC(=O)[C@H](C)NC)C1CCCCC1)C(c1ccccc1)c1ccccc1)C(c1ccccc1)c1ccccc1)C1CCCCC1` (I: H-[NMeA][Chg]P[Dip] / II: H-[NMeA][Chg]P[Dip]; linker I:C-II:C via Hexamethylenediamine), the ΔTm in experiment [1] is -4.77 °C; in experiment [2], -4.59 °C.

As to `CC1(C)C(=O)N([C@H]2CCc3c(O)cccc32)c2nc(Nc3cccc(CN4CCCC4)c3)ncc21`, the results for the thermal shift (ΔTm) in experiment [1] and in experiment [2] were -2.45 °C and -2.64 °C, respectively.

For `CN(CC(=O)Nc1ccc(F)c(F)c1F)C(=O)c1ccc2c(c1)OCCO2`, the ΔTm in experiment [1] was -2.94 °C; in experiment [2] it was -2.59 °C.

`O=C(NC1CCNCC1)c1n[nH]cc1NC(=O)c1c(Cl)cccc1Cl`: the ΔTm is -0.14 °C in experiment [1] and -1.34 °C in experiment [2].

Consider `N#CC[C@H](C1CCCC1)n1cc(-c2ncnc3[nH]ccc23)cn1`, for which the results for the ΔTm in experiment [1] and in experiment [2] were -0.65 °C and -1.72 °C, respectively.

For the compound `Cc1cc(-c2ccnc(Nc3cnn(C)c3)n2)ccc1CNC(=O)N1CC(OC(C)C)C1`, the ΔTm was -2.36 °C in experiment [1] and 0.22 °C in experiment [2].

As to `O=C(O)c1cc(F)c2nc(N3[C@@H]4CC[C@H]3C[C@@H](OCc3c(-c5ccccc5OC(F)(F)F)noc3C3CC3)C4)sc2c1`, the ΔTm in experiment [1] was -7.4 °C; in experiment [2] it was -1.62 °C.

`Cc1cc(-c2cc3ncccc3c(OC[C@H]3CCCNC3)n2)ccc1N(C)C`: the ΔTm in experiment [1] is -2.56 °C; in experiment [2] it was -2.49 °C.

As for `Fc1ccc(Cl)cc1-c1nc(Nc2ccncc2)c2nccnc2n1`, the thermal shift (ΔTm) in experiment [1] is -2.28 °C; in experiment [2] it was -1.86 °C.

In the case of `CCN(C)C(=O)c1ccc2c(c1)NC(=O)/C2=C(\NC1CCN(C)CC1)c1ccccc1`, the values for the ΔTm in experiment [1] and in experiment [2] were 0.55 °C and 0.21 °C, respectively.

As to `Cc1n[nH]c2ncc(C(=O)N3CCC[C@H]3c3ccc(Cl)cc3)cc12`, the ΔTm in experiment [1] was 0 °C; in experiment [2], -1.73 °C.

Consider `CC(C)N1CCN(Cc2cnc(-c3cc(-c4cccc5[nH]ccc45)cc4[nH]ncc34)o2)CC1`, for which the results for the ΔTm in experiment [1] and in experiment [2] were 0 °C and -2.06 °C, respectively.

On to `CC(C)C[C@H](NC(=O)[C@@H](O)[C@H](N)Cc1ccccc1)C(=O)O`, for which the ΔTm in experiment [1] was -0.66 °C; in experiment [2], -0.82 °C.

As to `COc1cc(-c2cc3ncccc3c(OC[C@H]3CNC(=O)C3)n2)cc(OC)c1OC1CCOCC1`, the ΔTm in experiment [1] was -1.76 °C; in experiment [2] it was -2.27 °C.

On to `O=C(NC[C@@H]1[C@H]2CN(C(=O)OCc3cc(C(F)(F)F)cc(C(F)(F)F)c3)C[C@@H]12)c1ccc2[nH]nnc2c1`, for which the ΔTm in experiment [1] is 2.07 °C; in experiment [2], 1.3 °C.

On to `CC(C)c1nc2c(c3c1[C@@H](c1ccc(C(F)(F)F)cc1)OC31CCOCC1)[C@@H](O)CC(C)(C)C2`, for which the thermal shift (ΔTm) in experiment [1] is -1.67 °C; in experiment [2], 0.17 °C.

Take `N#Cc1cccc(-c2c[nH]c3ncnc(N4CCOCC4)c23)c1`: the shift in melting temperature (ΔTm) is -2.27 °C in experiment [1] and -2.93 °C in experiment [2].
